# Measured values taken from the supplement of paper PMC12282887.
# ± gives the standard deviation of the averaged measurements.
# Assays:
# Experiment in all cases: promoter activity interaction Z-score (Lux/OD deviation from empty-vector control); higher = stronger promoter induction by the compound
# [1] = tested on: E. coli BW25113 acrABp lux reporter
# How it was run: (§1)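 OD600 and luminescence of E. coli BW25113 reporter cultures (40 µl LB Lennox, 384-well plates, 37°C) were measured every 30 min for 12 h. Integration ran over 0–8 h for wild type or 1–9 h for deletion strains, and wells with growth below 10% of the median were dropped. The score is the Z-transformed residual of growth-normalised luminescence fitted against a control.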
# [2] = tested on: E. coli BW25113 marRABp lux reporter
# How it was run: as §1
# [3] = tested on: E. coli BW25113 micFp lux reporter
# How it was run: as §1
# [4] = tested on: E. coli BW25113 ompFp lux reporter
# How it was run: as §1
# [5] = tested on: E. coli BW25113 robp lux reporter
# How it was run: as §1
# [6] = tested on: E. coli BW25113 soxSp lux reporter
# How it was run: as §1
# [7] = tested on: E. coli BW25113 tolCp lux reporter
# How it was run: as §1
# [8] = 14.6 µg/ml, genetic background: wild type
# [9] = 14.6 µg/ml, genetic background: ΔmarA
# [10] = 14.6 µg/ml, genetic background: Δrob
# [11] = 14.6 µg/ml, genetic background: ΔsoxS
# [12] = 29.3 µg/ml, genetic background: wild type
# [13] = 29.3 µg/ml, genetic background: ΔmarA
# [14] = 29.3 µg/ml, genetic background: Δrob
# [15] = 29.3 µg/ml, genetic background: ΔsoxS
# [16] = 58.6 µg/ml, genetic background: wild type
# [17] = 58.6 µg/ml, genetic background: ΔmarA
# [18] = 58.6 µg/ml, genetic background: Δrob
# [19] = 58.6 µg/ml, genetic background: ΔsoxS
# [20] = 117.2 µg/ml, genetic background: wild type
# [21] = 117.2 µg/ml, genetic background: ΔmarA
# [22] = 117.2 µg/ml, genetic background: Δrob
# [23] = 117.2 µg/ml, genetic background: ΔsoxS
smiles,measurement,setting,value
c1ccc2[nH]ccc2c1 [Indole],promoter activity interaction Z-score,[1]; [8],0.275 ± 0.27
same,promoter activity interaction Z-score,[1]; [9],0.599 ± 0.24
same,promoter activity interaction Z-score,[1]; [10],0.275 ± 0.17
same,promoter activity interaction Z-score,[1]; [11],0.000826 ± 0.08
same,promoter activity interaction Z-score,[1]; [12],0.165 ± 0.071
same,promoter activity interaction Z-score,[1]; [13],0.0409 ± 0.28
same,promoter activity interaction Z-score,[1]; [14],0.281 ± 0.18
same,promoter activity interaction Z-score,[1]; [15],0.463 ± 0.32
same,promoter activity interaction Z-score,[1]; [16],-0.112 ± 0.29
same,promoter activity interaction Z-score,[1]; [17],0.00303 ± 0.77
same,promoter activity interaction Z-score,[1]; [18],-0.21 ± 0.23
same,promoter activity interaction Z-score,[1]; [19],-0.312 ± 0.055
same,promoter activity interaction Z-score,[1]; [20],0.167 ± 0.52
same,promoter activity interaction Z-score,[1]; [21],-0.375 ± 0.025
same,promoter activity interaction Z-score,[1]; [22],-0.278 ± 0.012
same,promoter activity interaction Z-score,[1]; [23],0.0661 ± 0.25
same,promoter activity interaction Z-score,[2]; [8],0.304 ± 0.29
same,promoter activity interaction Z-score,[2]; [9],0.3765 ± 0.00083
same,promoter activity interaction Z-score,[2]; [10],0.103 ± 0.22
same,promoter activity interaction Z-score,[2]; [11],0.259 ± 0.025
same,promoter activity interaction Z-score,[2]; [12],0.16 ± 0.016
same,promoter activity interaction Z-score,[2]; [13],0.41 ± 0.022
same,promoter activity interaction Z-score,[2]; [14],0.118 ± 0.27
same,promoter activity interaction Z-score,[2]; [15],0.258 ± 0.2
same,promoter activity interaction Z-score,[2]; [16],0.085 ± 0.049
same,promoter activity interaction Z-score,[2]; [17],-0.158 ± 0.041
same,promoter activity interaction Z-score,[2]; [18],-0.0769 ± 0.035
same,promoter activity interaction Z-score,[2]; [19],-0.0326 ± 0.017
same,promoter activity interaction Z-score,[2]; [20],0.965 ± 0.34
same,promoter activity interaction Z-score,[2]; [21],0.558 ± 0.15
same,promoter activity interaction Z-score,[2]; [22],0.0948 ± 0.28
same,promoter activity interaction Z-score,[2]; [23],0.629 ± 0.47
same,promoter activity interaction Z-score,[3]; [8],-0.0516 ± 0.12
same,promoter activity interaction Z-score,[3]; [9],0.0327 ± 0.011
same,promoter activity interaction Z-score,[3]; [10],0.00243 ± 0.044
same,promoter activity interaction Z-score,[3]; [11],0.0247 ± 0.094
same,promoter activity interaction Z-score,[3]; [12],-0.0146 ± 0.021
same,promoter activity interaction Z-score,[3]; [13],-0.0163 ± 0.074
same,promoter activity interaction Z-score,[3]; [14],0.00613 ± 0.19
same,promoter activity interaction Z-score,[3]; [15],0.586 ± 0.069
same,promoter activity interaction Z-score,[3]; [16],0.0628 ± 0.13
same,promoter activity interaction Z-score,[3]; [17],-0.00313 ± 0.016
same,promoter activity interaction Z-score,[3]; [18],-0.138 ± 0.18
same,promoter activity interaction Z-score,[3]; [19],0.204 ± 0.28
same,promoter activity interaction Z-score,[3]; [20],0.516 ± 0.39
same,promoter activity interaction Z-score,[3]; [21],-0.0638 ± 0.0022
same,promoter activity interaction Z-score,[3]; [22],0.0554 ± 0.19
same,promoter activity interaction Z-score,[3]; [23],0.622 ± 0.087
same,promoter activity interaction Z-score,[4]; [8],0.322 ± 0.069
same,promoter activity interaction Z-score,[4]; [9],0.511 ± 0.0093
same,promoter activity interaction Z-score,[4]; [10],0.571 ± 0.51
same,promoter activity interaction Z-score,[4]; [11],0.225 ± 0.49
same,promoter activity interaction Z-score,[4]; [12],0.195 ± 0.09
same,promoter activity interaction Z-score,[4]; [13],0.309 ± 0.31
same,promoter activity interaction Z-score,[4]; [14],0.788 ± 0.39
same,promoter activity interaction Z-score,[4]; [15],0.734 ± 0.24
same,promoter activity interaction Z-score,[4]; [16],0.0808 ± 0.21
same,promoter activity interaction Z-score,[4]; [17],-0.0711 ± 0.22
same,promoter activity interaction Z-score,[4]; [18],-0.121 ± 0.61
same,promoter activity interaction Z-score,[4]; [19],-0.221 ± 0.36
same,promoter activity interaction Z-score,[4]; [20],0.63 ± 0.055
same,promoter activity interaction Z-score,[4]; [21],0.332 ± 0.29
same,promoter activity interaction Z-score,[4]; [22],0.341 ± 0.29
same,promoter activity interaction Z-score,[4]; [23],0.406 ± 0.096
same,promoter activity interaction Z-score,[5]; [8],0.568 ± 0.58
same,promoter activity interaction Z-score,[5]; [9],1.11 ± 0.29
same,promoter activity interaction Z-score,[5]; [10],0.842 ± 0.094
same,promoter activity interaction Z-score,[5]; [11],0.694 ± 0.19
same,promoter activity interaction Z-score,[5]; [12],0.773 ± 0.055
same,promoter activity interaction Z-score,[5]; [13],1.1 ± 0.014
same,promoter activity interaction Z-score,[5]; [14],0.598 ± 0.34
same,promoter activity interaction Z-score,[5]; [15],0.773 ± 0.2
same,promoter activity interaction Z-score,[5]; [16],-0.0581 ± 0.17
same,promoter activity interaction Z-score,[5]; [17],0.148 ± 0.5
same,promoter activity interaction Z-score,[5]; [18],0.569 ± 0.13
same,promoter activity interaction Z-score,[5]; [19],0.0833 ± 0.58
same,promoter activity interaction Z-score,[5]; [20],0.0933 ± 0.09
same,promoter activity interaction Z-score,[5]; [21],0.0401 ± 0.093
same,promoter activity interaction Z-score,[5]; [22],-0.335 ± 0.55
same,promoter activity interaction Z-score,[5]; [23],0.0103 ± 0.36
same,promoter activity interaction Z-score,[6]; [8],0.0112 ± 0.045
same,promoter activity interaction Z-score,[6]; [9],-0.0857 ± 0.076
same,promoter activity interaction Z-score,[6]; [10],-0.0709 ± 0.072
same,promoter activity interaction Z-score,[6]; [11],0.0403 ± 0.38
same,promoter activity interaction Z-score,[6]; [12],-0.034 ± 0.11
same,promoter activity interaction Z-score,[6]; [13],0.0579 ± 0.018
same,promoter activity interaction Z-score,[6]; [14],-0.0043 ± 0.038
same,promoter activity interaction Z-score,[6]; [15],0.238 ± 0.052
same,promoter activity interaction Z-score,[6]; [16],-0.0963 ± 0.0079
same,promoter activity interaction Z-score,[6]; [17],-0.00367 ± 0.068
same,promoter activity interaction Z-score,[6]; [18],-0.169 ± 0.082
same,promoter activity interaction Z-score,[6]; [19],-0.175 ± 0.24
same,promoter activity interaction Z-score,[6]; [20],-0.134 ± 0.044
same,promoter activity interaction Z-score,[6]; [21],-0.1992 ± 0.0019
same,promoter activity interaction Z-score,[6]; [22],-0.22 ± 0.15
same,promoter activity interaction Z-score,[6]; [23],-0.0773 ± 0.035
same,promoter activity interaction Z-score,[7]; [8],0.801 ± 1.5
same,promoter activity interaction Z-score,[7]; [9],0.744 ± 0.49
same,promoter activity interaction Z-score,[7]; [10],-0.506 ± 0.39
same,promoter activity interaction Z-score,[7]; [11],-0.474 ± 0.23
same,promoter activity interaction Z-score,[7]; [12],-0.36 ± 0.35
same,promoter activity interaction Z-score,[7]; [13],0.821 ± 1.3
same,promoter activity interaction Z-score,[7]; [14],0.287 ± 0.068
same,promoter activity interaction Z-score,[7]; [15],2.02 ± 0.35
same,promoter activity interaction Z-score,[7]; [16],-0.246 ± 0.9
same,promoter activity interaction Z-score,[7]; [17],0.0426 ± 0.17
same,promoter activity interaction Z-score,[7]; [18],-0.244 ± 0.44
same,promoter activity interaction Z-score,[7]; [19],1.06 ± 0.6
same,promoter activity interaction Z-score,[7]; [20],-0.0345 ± 0.59
same,promoter activity interaction Z-score,[7]; [21],-0.841 ± 0.13
same,promoter activity interaction Z-score,[7]; [22],-1.12 ± 0.97
same,promoter activity interaction Z-score,[7]; [23],-0.0289 ± 0.16
